# Screens from PubChem.
# DRD3 agonist: agonists of human D3 dopamine receptor | D3R DiscoveRx beta-arrestin cells, luminescence, 90 min | AID 652048 | 410,000 compounds, 0.58% hits | max activation, %; in the data active means max activation above about 30%; further: 0% is about no effect
# Target sequence (P35462 whole entry, looked up): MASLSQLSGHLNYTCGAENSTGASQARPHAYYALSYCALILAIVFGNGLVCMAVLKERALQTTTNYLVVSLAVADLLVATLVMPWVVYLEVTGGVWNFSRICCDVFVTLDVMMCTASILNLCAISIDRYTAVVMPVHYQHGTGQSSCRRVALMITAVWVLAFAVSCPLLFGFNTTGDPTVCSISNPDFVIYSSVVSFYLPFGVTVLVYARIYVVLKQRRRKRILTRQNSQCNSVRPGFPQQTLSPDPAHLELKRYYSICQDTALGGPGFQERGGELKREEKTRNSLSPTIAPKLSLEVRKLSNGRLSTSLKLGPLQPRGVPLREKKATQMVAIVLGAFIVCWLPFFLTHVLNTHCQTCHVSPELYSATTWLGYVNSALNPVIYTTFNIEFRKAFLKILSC
#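 Agonist mode: compounds and dopamine controls were applied to plated cells for 90 min at 37 degrees C after an overnight attachment at 1500 cells/well. Luminescent read-out followed 30 - 60 minutes at room temperature with DiscoveRx detection reagent.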
# GLP1R ag: agonists of human GLP-1 receptor. 380,000 compounds, 0.007% hits. P43220. HEK293 GLP-1R CRE-luciferase, luminescence, 4-6 h; cells express a hypersensitive GLP-1R form. Potency, µM (highest dose often 45.6 µM), for inactives: at the top dose activation, most hits filed as activators. AID 624172; further: potency means the concentration at half of the fitted maximal effect; % of control where 0% means no effect
# HEK293 tox: cytotoxicity in counter-screen for GLP-1R inverse agonists; Potency, µM (series often up to 38.3 µM), without a hit: top-dose activity change, negative = inhibition, hits mostly inhibitors; 410,000 compounds, 0.13% hits; HEK293 cAMP-luciferase reporter cells, luminescence, 24 h; AID 624418;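 further: loss of luciferase light is scored as toxicity; potency means the concentration at half of the fitted maximal effect; on the % scale 0 is the no-effect control and ±100 the full control effect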
#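 1536-well qHTS counterscreen of the MLSMR; 200 cells/uL, 12 h pre-incubation, 23 nL cpd, 24 h at 37 deg C 5% CO2, luciferase detection reagent, 12 min RT, luminescence. Inhibition = undesired.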
# GLP-1R inv ag: acts as inverse agonist at human GLP-1 receptor; P43220; HEK293 GLP-1R CRE-luciferase, luminescence, 24 h; GLP-1R form is constitutively active; Potency, µM (top dose mostly 38.3 µM), inactives show at the top dose activity change, negative = inhibition, usual class: inhibitors; 410,000 compounds, 1.6% hits; AID 624417; further: potency means the concentration at half of the fitted maximal effect; on the % scale 0 is the no-effect control and ±100 the full control effect; nearly all actives have a fitted effect of over 55% in size
#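 Using stably transfected HEK293 (constitutively active GLP-1R, cAMP-luciferase reporter), compounds were incubated 24 hr and luciferase measured by luminescence.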
# ClpP mod: qHTS Assay for Activators of ClpP; ATP-dependent Clp protease proteolytic subunit (Bacillus subtilis (strain 168)), P80244; purified B. subtilis ClpP, FRET peptide cleavage, 20 min; Potency, µM (top dose mostly 57.5 µM), for inactives: at the highest dose activity change, negative = active; 340,000 compounds, 1.9% hits; AID 651965, 2013; active means well fitted falling curve with a large enough effect; inconclusive means small, poorly fitted or top-dose-only effect; inactive means no such curve, though single readings can be large or run the other way; further: potency means the concentration at half of the fitted maximal effect; the source files actives as falling curves though it sought activators and does not explain the sign; nearly all actives have a fitted effect of over 65% in size
# Target sequence (P80244 whole entry, looked up): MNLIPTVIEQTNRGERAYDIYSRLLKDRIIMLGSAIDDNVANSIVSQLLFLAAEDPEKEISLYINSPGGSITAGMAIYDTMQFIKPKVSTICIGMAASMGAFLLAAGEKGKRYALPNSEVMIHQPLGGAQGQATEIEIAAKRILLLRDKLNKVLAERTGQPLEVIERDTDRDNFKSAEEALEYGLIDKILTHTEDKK
#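 Purified B. subtilis ClpP, 10 microg/mL final in Tris/HCl pH8 with KCl, BSA, glycerol and Tween-20, cleaved an Abz/nitrotyrosine-quenched decapeptide. Fluorescence (ex 320, em 430) was read at 0 and 20 min at room temperature. Delta was normalized to 5.8 microM ADEP and DMSO/no-enzyme controls.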
# DRD3 antagonist: antagonists of human D3 dopamine receptor; P35462; D3R cells, DiscoveRx beta-arrestin luminescence, antagonist mode; stronger effect = lower value; max response, negative = inhibition, %; 360,000 compounds, 2.5% hits; AID 652054; in the data active means max response below about -50%; inconclusive means no clear call, values can overlap the other calls; further: on the % scale 0 is the no-effect control and ±100 the full control effect
#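 Cells plated overnight at 1500 cells/well, then exposed to library compounds with dopamine controls for 90 minutes at 37 degrees C. DiscoveRx reagent added for 30–60 minutes at room temperature; luminescence read, quantitative HTS format.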
# An asterisk follows results filed as active; ? = inconclusive; . = not tested or not shown. The list is not random: actives were taken first. Their share in the collection is about 5.7%. Unless noted, the call rests on the fitted dose curve; in most records, active means well fitted curve in the direction sought with a large enough effect; inconclusive means small, poorly fitted or top-dose-only effect, or another doubt; inactive means no such curve, though single readings can be large; an effect the other way counts as inactive or inconclusive.
SMILES,DRD3 agonist,GLP1R ag,HEK293 tox,GLP-1R inv ag,ClpP mod,DRD3 antagonist
COc1ccc(NC(=O)c2sc3nc(C)c(C(=O)Nc4ccc(C)cc4C)c(-c4ccc(C)o4)c3c2N)cc1,-2.1,.,8.1%,-2.5%,0.2%,.
O=C1C2C3C=CC(C3)C2C(=O)N1Nc1ccc([N+](=O)[O-])cc1[N+](=O)[O-] (stereo not drawn),-17.0,0.5%,1.8%,-8.2%,-1.5%,?
FC(F)(F)c1ccc(C2Nc3cccc4cccc(c34)N2)cc1,-2.6,-2.7%,-21.2%,-2.8%,.,-9.2
Cc1ccc(S(=O)(=O)Nc2cccc3cccnc23)cc1,-11.7,-14.9%,?,?,?,-80.6*
COc1ccc(C2(CNC(=O)CCC(=O)O)CCCC2)cc1OC,-0.3,1.0%,6.4%,4.8%,-3.2%,-51.2*
Cc1ccc(C(C(=O)NC(C)(C)C)N(Cc2ccco2)C(=O)Cn2nnc(-c3cccs3)n2)cc1 (stereo not drawn),2.2,-10.3%,-8.0%,?,25.1µM*,1.4
O=C(O)CCCCNCc1ccccc1,-10.9,-4.8%,9.6%,11.3%,0.1%,-8.3
CC(=O)Nc1ccc(NC(=O)CSc2nnc(-c3ccccc3)n2Cc2ccc3c(c2)OCO3)cc1,-0.6,13.0%,3.2%,0.0%,-3.6%,-102.7*
CCCn1c(=O)c2sccc2n2c(CCCC(=O)Nc3ccccc3F)nnc12,15.3,.,2.1%,13.1%,-9.3%,.
Cc1ccc(NC(=O)C(Cc2ccccc2)n2cccc2)c(C)c1 (stereo not drawn),10.9,.,11.3%,?,-1.3%,.
O=C(NN=C1C2CC3CC(C2)CC1C3)c1cc(Cl)ccc1O,-0.1,-30.5%,15.4%,21.2%,28.2µM*,-8.9
Cc1cccc2sc(N(CCCN(C)C)C(=O)c3ccc(C(=O)c4ccccc4)cc3)nc12,-14.3,4.0%,?,5.01µM*,-1.7%,?
CC1(C(=O)Nc2cnc3ccccc3c2)CCN1C(=O)CCc1ccccc1 (stereo not drawn),53.9*,-0.8%,11.5%,-27.7%,-6.1%,0.0
CN1CCN(CCCN2c3ccccc3Sc3ccc(Cl)cc32)CC1,.,4.5%,?,?,-4.8%,-102.0*
Cc1ccccc1C=O,5.2,1.2%,3.6%,4.8%,1.4%,5.0
CCc1ccc(N(C(=O)c2ccoc2C)C(C(=O)NC2CCCC2)c2ccc(OC)cc2)cc1 (stereo not drawn),-26.9,-4.4%,?,10µM*,-2.4%,-26.5
CSc1ccc(CNC(=O)CCc2c(C)nn(-c3ccc(N4CCCC4)nn3)c2C)cc1,5.0,.,-4.3%,8.3%,-10.7%,.
S=C(NCCCN1CCOCC1)NN=C1c2ccccc2-c2ccccc21,-17.8,14.4%,?,?,-1.7%,-70.6*
COc1cccc(C(=O)NCC2(c3ccccc3)CCCC2)c1OC,6.4,14.7%,2.6%,7.08µM*,-2.4%,5.2
NC(N)=NCC(O)CN(c1ccccc1)c1ccccc1 (stereo not drawn),-3.2,12.0%,-2.4%,?,.,0.4
CC(=O)NC(Cc1c[nH]c2ccccc12)C(=O)OCC(=O)Nc1cc(C)on1 (stereo not drawn),0.1,-4.3%,-7.0%,9.6%,-1.2%,5.5
COc1ccc(OCCN(C)Cc2ccccc2)cc1,-5.9,-0.4%,2.7%,4.8%,-0.3%,?
C/C=C1\COC(C(=O)NCc2ccccc2)(C(F)(F)F)C=C1C=C(C)C (stereo not drawn),-9.0,8.0%,0.7%,10µM*,1.3%,-16.8
O=C(O)c1ccc(NC(=O)c2cn(-c3ccccc3)nc2-c2ccc(F)cc2)cc1,7.5,6.4%,-2.3%,4.1%,.,1.6
CS(=O)(=O)c1ccc(C(=O)OCC(=O)Nc2cccnc2Cl)cc1[N+](=O)[O-],-22.1,-5.0%,?,-22.4%,0.0%,-67.5*
SMILES,DRD3 agonist,GLP1R ag,HEK293 tox,GLP-1R inv ag,ClpP mod,DRD3 antagonist
O=C(Cc1ccccc1)N(Cc1cccnc1)c1nc2c(F)cc(F)cc2s1,0.9,.,3.2%,?,-4.5%,.
COCCn1nnnc1C(c1cc2c(C)cc(C)cc2[nH]c1=O)N1CCCCCC1 (stereo not drawn),-4.4,6.7%,-3.1%,2.3%,-28.1%,-14.7
CN(CCO)CC(O)CN(c1ccccc1)c1ccccc1 (stereo not drawn),0.1,-3.2%,-23.3%,?,?,-50.7*
O=C(CSc1nnc2scc(-c3ccc(Cl)cc3)n12)Nc1ccccc1F,9.1,.,1.4%,5.1%,1.1%,.
Cc1c(C)n(CCc2ccccc2)c2ncnc(NCCCN(C)C)c12,-14.0,0.5%,-27.2%,2µM*,.,?
Cc1ccc(NC(=O)c2ccc3snnc3c2)cc1Cl,-1.6,-2.8%,-5.1%,11.1%,1.7%,.
C=CCOC(=O)COc1ccc2c(C)c(C)c(=O)oc2c1C,1.6,27.4%,-1.0%,9.4%,15.8µM*,3.0
CCn1c(-c2ccc(C(C)(C)C)cc2)n[nH]c1=S,-6.7,8.4%,-11.9%,?,?,-30.0
CN(C)c1ccc(/C=C2\C=Cc3cc([N+](=O)[O-])ccc32)cc1,.,.,.,.,1.3%,.
Cc1nc2c(sc(=S)n2Cc2ccco2)c(=O)n1CC(=O)Nc1ccccc1F,-6.5,8.1%,-8.8%,?,-0.2%,-3.3
CN1CCN(C(=O)c2cc3sccc3n2CC(=O)c2ccccc2)CC1,-37.9,-4.8%,-31.3%,-2.2%,-0.3%,-61.8*
COc1ccc(-c2nc3cc(NC(=O)COc4ccccc4C)ccc3o2)cc1,10.8,.,3.5%,11.4%,4.3%,.
CCCN1CCN(CCCNC(=O)c2cnn(-c3ccc(F)cc3)c2-n2cccc2)CC1,-15.9,-11.8%,-12.7%,-22.0%,0.2%,.
Cc1c(NC(=O)COC(=O)C2CC3C=CC2C3)c(=O)n(-c2ccccc2)n1C (stereo not drawn),-6.4,4.1%,3.6%,-1.8%,-0.4%,-75.7*
O=C(C[n+]1ccccc1)N1CCCc2ccccc21,-5.2,-0.8%,3.0%,19.6%,-1.0%,-53.1*
CC1CCCCC1NC(=S)Nc1ccc(Cl)cc1Cl (stereo not drawn),-6.2,0.6%,?,11.2µM*,.,15.7
COc1ccc(CN2CCNC(=O)C2CC(=O)N(C)C2CCCCC2)cc1OC (stereo not drawn),3.2,11.8%,1.2%,0.3%,-4.7%,0.0
C=C(C)COc1ccc2c(CC)cc(=O)oc2c1C,-7.5,?,12.8%,16.8%,12.6µM*,-10.9
